Where “and” joins values, the source holds several entries; their conditions need not be identical. Identical values can stand only once. In all, about 16,000 compounds went through this assay and about 2,600 (16%) were called active. Roughly 20% stayed inconclusive and do not appear here. The call rests on the fitted dose curve; in most records, active means well fitted curve in the direction sought with a large enough effect; inconclusive means small, poorly fitted or top-dose-only effect, or effect the other way; inactive means no such curve, though single readings can be large or run the other way. These entries were drawn from the full list.
Molecular target: Cytochrome P450 2D6 (Homo sapiens) (UniProt P10635)
Sequence (P10635 whole entry, looked up): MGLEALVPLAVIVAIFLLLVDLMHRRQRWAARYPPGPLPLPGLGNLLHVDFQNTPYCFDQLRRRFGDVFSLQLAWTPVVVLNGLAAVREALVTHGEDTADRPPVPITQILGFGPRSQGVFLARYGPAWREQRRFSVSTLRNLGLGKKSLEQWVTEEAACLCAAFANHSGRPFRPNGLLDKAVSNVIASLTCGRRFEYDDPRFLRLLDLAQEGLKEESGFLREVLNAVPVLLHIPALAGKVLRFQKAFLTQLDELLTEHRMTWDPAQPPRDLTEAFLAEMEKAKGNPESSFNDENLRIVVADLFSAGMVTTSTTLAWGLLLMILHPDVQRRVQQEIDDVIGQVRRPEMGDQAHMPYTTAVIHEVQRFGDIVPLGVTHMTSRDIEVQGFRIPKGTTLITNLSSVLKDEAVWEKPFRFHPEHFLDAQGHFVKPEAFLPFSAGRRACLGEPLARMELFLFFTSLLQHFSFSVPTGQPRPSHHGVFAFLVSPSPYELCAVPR
Experiment: Cytochrome panel assay with activity outcomes
Settings: recombinant CYP, pro-luciferin dealkylation, luminescence, p450-cyp2d6; series mostly up to 57.1 µM; activity, negative = inhibition: at the top concentration
On the % scale 0 is the no-effect control and ±100 the full control effect.

| SMILES | activity, negative = inhibition | AC50 |
| --- | --- | --- |
| Cc1cccc(NC(=O)C2(c3ccccc3)CC2(Cl)Cl)c1 (stereo not given) |  | 17.8 µM (active) |
| Cc1ccc(C2/C(=C(/O)c3ccccc3)C(=O)C(=O)N2CCN2CCOCC2)o1 (stereo not given) | -22.7% (inactive) |  |
| COc1ccc(NC(=O)N2CC[C@@]3(CCCN(C(C)=O)C3)C2)cc1 | 0.963% (inactive) |  |
| CCC(C)NC(=O)C1CCN(C(=O)c2ccccc2)CC1 (stereo not given) | 19.5% (inactive) |  |
| CC1=C(C(=O)Nc2ccccc2F)C(c2ccsc2)C2=C(CC(c3ccccc3)CC2=O)N1 (stereo not given) | -23.9% (inactive) |  |
| COC(=O)C/C=C\[C@@H](C)[C@@H](/C=N\O[C@@H](C)c1cc(-c2c(C)cc(C)cc2C)no1)OC | -10.8% [at 11.4 µM] (inactive) |  |
| Cc1cc(NC(=O)CSc2nnc(-c3ccccc3)n2Cc2ccco2)no1 | -9.41% (inactive) |  |
| O=C(O)c1c2c(c(O)c3c1CN(C1CCCCC1)CO3)OCN(C1CCCCC1)C2 | 15.7% [at 11.4 µM] (inactive) |  |
| CC(C)(C)OC(=O)COc1cc(OCC(=O)OC(C)(C)C)c2c(=O)cc(-c3ccccc3)oc2c1 | 4.28% (inactive) |  |
| Oc1ccc(CNCc2ccccc2)c2cccnc12 |  | 1.58 µM (active) |
| Cc1ccc(C(=O)CN(C(=O)c2ccc(Cl)cc2)N2C(=O)c3ccccc3C2=O)cc1 | -2.54% (inactive) |  |
| COc1ccc(/C(O)=C2/C(=O)C(=O)N(Cc3cccnc3)C2c2ccco2)cc1OC (stereo not given) | -4.18% (inactive) |  |
| CSc1nc(Sc2cccc(Cl)c2)c2ccccc2n1 | -0.0132% (inactive) |  |
| COc1ccc(S(=O)(=O)N2CCC(NC(=O)Nc3ccc(C)cc3)CC2)cc1 | -8.72% (inactive) |  |
| Fc1ccc(CSc2nnc(-c3cc4c(s3)-c3ccccc3CC4)o2)cc1 | -7.85% (inactive) |  |
| O=C(Nc1nnc(SCc2c(Cl)cccc2Cl)s1)C1CCCO1 (stereo not given) | -22.2% (inactive) |  |
| CC(C)OC(=O)C(C)(C)Oc1ccc(C(=O)c2ccc(Cl)cc2)cc1 | -6.74% [at 25.6 µM] (inactive) |  |
| Nc1c(S(=O)(=O)c2ccccc2)c2nc3ccccc3nc2n1Cc1ccco1 |  | 25.1 µM (active) |
| O=C(O)C1CCCCC1C(=O)Nc1cc(Cl)ccc1Cl (stereo not given) | -1.59% (inactive) |  |
| c1cc(NNc2cccc(-c3nn[nH]n3)c2)cc(-c2nn[nH]n2)c1 | 16.4% [at 11.4 µM] (inactive) |  |
| Cc1[nH]n(-c2ccc(S(=O)(=O)O)cc2)c(=O)c1N=Nc1ccccc1 | 16.9% [at 11.4 µM] (inactive) |  |
| COC(=O)C1CCC(C)(C(=O)Nc2ccccc2)C1(C)C (stereo not given) | -19.3% (inactive) |  |
| Cc1cc(NC(=O)c2cccc(F)c2)no1 | -5.34% (inactive) |  |
| N#CCCn1c(=O)cnc2cnc(N3CCNCC3)nc21 | 1.14% (inactive) |  |
| COc1ccccc1CNc1ncnc2ccc(-c3cccnc3)cc12 |  | 5.01 µM (active) |

| SMILES | activity, negative = inhibition | AC50 |
| --- | --- | --- |
| O=C(O)CC[C@@H](C(=O)O)N1C(=O)c2ccccc2C1=O | 6.68% (inactive) |  |
| COc1ncc2ncc(=O)n(Cc3ccc(F)cc3)c2n1 | 5.3% (inactive) |  |
| CC(C(=O)Nc1cccnc1)N1C(=O)C2C3C=CC(C3)C2C1=O (stereo not given) | 3.18% (inactive) |  |
| COc1ccc(CN(CCN(C)C)c2ccccn2)cc1 |  | 501 nM (active) and 126 nM (active) and 100 nM (active) |
| CCOC(=O)c1ccc(OC(=O)CCCCCN=C(N)N)cc1 |  | 0.316 µM (active) |
| COC(=O)C(Cc1ccc(OC(=O)c2ccc(C(F)(F)F)cc2)cc1)N1Cc2ccccc2C1=O (stereo not given) | -11.1% (inactive) |  |
| CC1(C)S[C@@H]2[C@H](NC(=O)[C@@H](NC(=O)N3CCNC3=O)c3ccccc3)C(=O)N2[C@H]1C(=O)O | -1.37% [at 25.6 µM] (inactive) |  |
| CCNc1ncc2nc(-c3ccc(OC)cc3)c(=O)n(CCOC)c2n1 | 0.671% (inactive) |  |
| CC(Sc1nnc(Cc2cccs2)n1C1CCCCC1)C(N)=O (stereo not given) | 2.37% (inactive) |  |
| O=C1[C@@H]2[C@H]3[C@H](O)[C@H](O)C/C(=N/OC[C@@H](O)COCc4ccco4)[C@@H]3CC[C@H]2C(=O)N1c1ccc(F)cc1F | 10.9% [at 11.4 µM] (inactive) |  |
| CCOc1cc(NC(=S)Nc2cccc(C)c2)c(OCC)cc1NC(=O)CC(C)C | -15.7% (inactive) |  |
| O=C(N/N=C1\CCCc2ccccc21)c1ccc([N+](=O)[O-])cc1Cl | 3.67% (inactive) |  |
| Cc1noc(C)c1-c1ccc2ncnc(N3CCN(C)CC3)c2c1 | -1.17% (inactive) |  |
| COc1cccc(Nc2ncc3nc(-c4ccccc4)c(=O)n(Cc4cccs4)c3n2)c1 | 11.2% (inactive) |  |
| CCOC(=O)CNC(=O)c1cccnc1 | -11.1% (inactive) |  |
| CN(C)Cc1ccccc1-c1ccc2ncnc(N(C)Cc3ccco3)c2c1 |  | 2 µM (active) |
| O=C(O)c1cc(C(=O)C(=O)c2cc(C(=O)O)c(O)c3ccccc23)c2ccccc2c1O | -0.777% [at 11.4 µM] (inactive) |  |
| Cc1cc2cc(CNC(=O)CC(C)C)ccc2n1C | -0.54% (inactive) |  |
| COc1ccc(N(CC(=O)O)N=O)cc1 | 8.99% [at 11.4 µM] (inactive) |  |
| CCOc1ccccc1Nc1ccc(N)cc1S(=O)(=O)O | 0.246% [at 11.4 µM] (inactive) |  |
| N#CCCn1c(=O)c(-c2cccs2)nc2cnc(Nc3ccccc3)nc21 | 8.86% (inactive) |  |
| CN(C)c1ccc(/C=C2/C(=O)N(c3ccc([N+](=O)[O-])cc3)N=C2N2CCOCC2)cc1 |  | inactive |
| O=C(O)C[C@H]1OCC=C2C[N@@+]3([O-])CC[C@]45c6ccccc6N[C@@H]4[C@@H]1[C@H]2C[C@H]53 | 9.02% [at 11.4 µM] (inactive) |  |
| Cc1nnc(C)n1/N=C/c1ccc(-c2ccccc2)cc1 | -3.23% (inactive) |  |
| Cc1nc2cnc(N3CCN(C)CC3)nc2n(C)c1=O | 12% (inactive) |  |
